High-throughput results deposited in PubChem by several laboratories.
Compounds with a hit are over-represented: about 1.9% of the library has one in this group of screens.
PP5 primary: PP5 phosphatase inhibitors, primary screen, biochemical, fluorescence; 320,000 tested, 0.18% active; Serine/threonine-protein phosphatase 5 (Homo sapiens), P53041; inhibition, % at 6.7 µM; purified PP5c, OMFP substrate fluorescence;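 active = inhibition above the campaign's mean inhibition across all tested compounds plus 3 SD, cut at about 9.5% in these data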
ATG4B inhibitor: ATG4B protease inhibitors, primary screen, biochemical, fluorescence, uHTS. ATG4B cleavage of LC3-PLA2, NBD-HPC fluorescence, 1 h. inhibition, % at 8.33 µM. 340,000 tested, 0.51% active; in the data active = inhibition above about 40%
Target sequence (Q9Y4P1 whole entry, looked up): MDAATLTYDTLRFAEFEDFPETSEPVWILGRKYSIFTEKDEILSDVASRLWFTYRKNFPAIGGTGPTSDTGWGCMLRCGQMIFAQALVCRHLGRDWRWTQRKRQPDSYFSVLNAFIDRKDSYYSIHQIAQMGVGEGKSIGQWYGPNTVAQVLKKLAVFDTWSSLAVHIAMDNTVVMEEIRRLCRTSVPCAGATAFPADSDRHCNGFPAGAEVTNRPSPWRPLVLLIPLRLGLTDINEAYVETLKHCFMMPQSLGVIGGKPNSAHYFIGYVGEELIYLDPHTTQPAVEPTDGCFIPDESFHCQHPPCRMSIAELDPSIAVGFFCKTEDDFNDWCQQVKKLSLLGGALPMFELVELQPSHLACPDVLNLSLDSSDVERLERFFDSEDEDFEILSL
PP1 inh: PP1-alpha phosphatase inhibitors, primary screen, counter-screen for PP5 inhibitor project, biochemical, fluorescence, OMFP substrate, single point; inhibition, % at 6.7 µM; Serine/threonine-protein phosphatase PP1-alpha catalytic subunit (Homo sapiens), P62136; AID 2235, 2010; 320,000 tested, 0.9% active; purified PP1alpha;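 active = inhibition above the mean inhibition of all tested compounds plus 3 SD, computed separately for each screening campaign, cut at about 15% in these data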
H9c2 protect: cardioprotection against H2O2-induced cell death, primary screen, uHTS, H9c2 cells, ATPLite luminescence; 360,000 tested, 0.63% active; protection from H2O2 cell death, % at 20 µM; H9c2 cardiomyocytes, H2O2 injury protection, 2 h;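 active = compounds giving at least 50% protection of heart cells from peroxide-induced death in the single-dose screen, raw or plate-pattern-corrected value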
PP1 confirm: PP1 phosphatase inhibitors, confirmation, biochemical, fluorescence, OMFP substrate, triplicate. AID 2358, 2010. 1,900 tested, 52% active. inhibition, % at 6.7 µM. purified PP1alpha. shares compounds with PP1 inh;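 active = mean PP1 inhibition above a set limit taken from the earlier primary screen, cut at about 15% in these data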
PP5 inh counter: PP5 phosphatase inhibition by PP1 hits, confirmation, counter-screen for PP1 inhibitor project, biochemical, fluorescence, triplicate. shares compounds with PP1 inh. purified PP5c, OMFP fluorescence. inhibition, % at 6.7 µM. 1,900 tested, 4% active;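 active = mean PP5 inhibition over triplicate wells above about 9.5% taken from the earlier PP1 screen, limit read from the data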
Of the large screens only hits and unclear results are named; the others gave an inactive call (follow-up assays come after a bar, where shown).

CC(=O)c1ccccc1OC(=O)COc1ccc([N+](=O)[O-])cc1	none
CCCCn1c(=O)c(-c2ccccc2)c(O)c2ccccc21	none
Cc1ccc(S(=O)(=O)N2[C@@H](c3cccc(Cl)c3)C(C(=O)O)=CC[C@H]2c2ccc(C(C)C)cc2)cc1	PP1 inh 29 | PP1 confirm 21 | PP5 inh counter inactive
CCCCSc1nc(C)cc(SCC(=O)N/N=C/c2cccc(OC)c2O)n1	PP1 inh 21, H9c2 protect 52 | PP1 confirm inactive | PP5 inh counter inactive
Cc1[nH]c2ccc(C(=O)N3CCN(c4ccc(F)cc4)CC3)cc2c1C	none
COc1cc2ccccc2cc1C(=O)Nc1ccc2oc(=O)ccc2c1	PP1 inh 24 | PP1 confirm inactive | PP5 inh counter inactive
COc1cccc(/C=N/NC(=O)C(=O)Nc2ccccc2OC(F)(F)C(F)F)c1O	PP1 inh 20 | PP1 confirm 27 | PP5 inh counter inactive
O=C(CN1C(=O)/C(=C/c2ccccc2)SC1=S)Nc1ncc(Cc2ccccc2)s1	PP1 inh 22 | PP1 confirm 20 | PP5 inh counter inactive
CC(C)(C)OC(=O)CNC(=O)c1[nH]cnc1C(=O)N[C@@H](CCCCNC(=O)OC(C)(C)C)C(=O)OC(C)(C)C	none
CCCCOC(=O)CCCN1C(=O)/C(=C2\SC(=S)N(CCCC(=O)OCCCC)C2=O)SC1=S	none
CCC(=O)Nc1ccc(C(=O)COC(=O)c2nc3nccc(C)n3n2)cc1	PP1 inh 20 | PP1 confirm inactive | PP5 inh counter inactive
COc1ccccc1-c1cc(-c2ccccc2)nc(SC(C(N)=O)c2ccccc2)c1C#N (centres undefined)	PP1 inh 19 | PP1 confirm 27 | PP5 inh counter inactive
N#Cc1c(=O)c2nc(NCCCO)ncc2n2c(=O)c3ccccc3[nH]c12	PP1 inh 20 | PP1 confirm 17 | PP5 inh counter inactive
Cc1ccc(S(=O)(=O)N2[C@@H](c3ccc(F)cc3)C(C(=O)O)=CC[C@H]2c2ccc(C(C)C)cc2)cc1	PP1 inh 19 | PP1 confirm inactive | PP5 inh counter inactive
CC(=O)c1cccc(S(=O)(=O)N2CCCC(c3nc4c(nnn4Cc4cccc(Cl)c4)c(=O)[nH]3)C2)c1 (centres undefined)	PP1 inh 20 | PP1 confirm 15 | PP5 inh counter inactive
Cc1ccc(C(=O)Oc2ccc(C(=O)COC(=O)C3CC(=O)N(Cc4ccco4)C3)cc2)cc1 (centres undefined)	PP1 inh 20 | PP1 confirm inactive | PP5 inh counter inactive
O=C(NCC(=O)N(Cc1ccccc1)C(C(=O)NCC1CCCO1)c1ccccc1)c1ccco1 (centres undefined)	none
COc1ccc(/C=N/Nc2cc(C)nc(-n3nc(C)cc3C)n2)cc1	PP1 inh 39 | PP1 confirm 50 | PP5 inh counter inactive
CCNC(=O)C(=O)Nc1ccc([N+](=O)[O-])cc1	none
Cc1cc(C)n2nc(C(=O)N/N=C/c3cccc(Cl)c3)nc2n1	PP1 inh 18 | PP1 confirm inactive | PP5 inh counter inactive
Cc1ccc(C)c(S(=O)(=O)Nc2ccc(O)cc2)c1	none
CC1=CC(=O)c2c(O)ccc(O)c2C1=O	PP1 inh 28 (no result: ATG4B inhibitor, H9c2 protect) | PP1 confirm inactive | PP5 inh counter 28
CCOc1ccc(S(N)(=O)=O)cc1-c1nc2c(C(C)(C)C)nn(C)c2c(=O)[nH]1	none
Cc1ccc(Cn2nc(C)c(C(=O)NCC(c3ccc(F)cc3)N3CCOCC3)c2Cl)cc1 (centres undefined)	none
C/C(CC(=O)Nc1ccccn1)=N\NC(=O)C(=O)Nc1cccc(C)c1	none
Cc1cc(N/N=C/c2cccc(Cl)c2)nc(-n2nc(C)cc2C)n1	PP1 inh 18 | PP1 confirm 23 | PP5 inh counter inactive
O=C(N/N=C/c1ccc(O)c(O)c1O)/C(=C/c1ccc([N+](=O)[O-])cc1)NC(=O)c1ccccc1	PP1 inh 32, H9c2 protect 61 | PP1 confirm 36 | PP5 inh counter inactive
O=C(O)C1=CC[C@@H](c2ccc(Cl)cc2)N(S(=O)(=O)c2ccc(Cl)cc2)[C@H]1c1cccc(Cl)c1	PP1 inh 23 | PP1 confirm inactive | PP5 inh counter inactive
Cc1ccc(NC(=O)Cn2nc(C(=O)Nc3ccc(C)cc3)ccc2=O)cc1	PP1 inh 21 | PP1 confirm 22 | PP5 inh counter inactive
